# In PubChem BioAssay AID934 (National Center for Advancing Translational Sciences (NCATS), 2007):
# Inconclusive results are not listed. Values without a mark were called inactive. Activity calls are given as the source filed them. Calls follow the shape of the dose curve; as a rule, active = well fitted activation curve with a large enough effect; inconclusive = small, poorly fitted or top-dose-only effect; inactive = flat fitted curve, though single readings scatter.
# Experiment: Parental Cell Counter Screen for Stat Signaling Pathway Assay
# Conditions: ME-180 (cervical carcinoma) parental cells, blue fluorescence artefact counter-screen; series mostly up to 38.3 µM; activity (fluorescence increase): at the top concentration
# Description: NIH Molecular Libraries Screening Centers Network [MLSCN] NIH Chemical Genomics Center [NCGC] MLSCN Grant: None NCGC Assay Overview: This assay is a counter screen for the Stat signaling pathway assay (PubChem AID 446). The Stat assay is cell-based and measures Interleukin 6 (IL-6) mediated modulation of a beta-lactamase reporter gene controlled by a STAT inducible element (SIE-bla cells, Invitrogen). IL-6 is a cytokine that signals via the JAK/STAT pathway and is implicated in cancer and inflammation. […] Compounds active in the parental ME-180 cells are likely fluorescent.
# NCGC Assay Protocol Summary: Cells were trypsinized, washed in assay medium (AM, OPTI MEM with 0.5% fetal bovine serum, 0.1 mM nonessential amino acids, 1 mM sodium pyruvate, 10mM HEPES pH 7.3, 100U/ml penicillin, and 100 ug/ml streptomycin) and suspended at […] in AM. Approximately 2500 cells in 5 uL/well was dispensed into 1536-well plates and the cells were incubated overnight at 37 C. 23 nL of compound were delivered by a pin tool and 1 uL of IL-6 (40 pM final concentration in AM) was added. After plates were incubated at 37 C for 5 hrs, 1uL of detector mix (LiveBLAzerTM, Invitrogen) was added, the plates incubated at room temperature for 2.5 hrs, and fluorescence intensity at 460 and 530 nm emissions was measured at 405 nm excitation by an Envision (Perkin Elmer).
Structure (SMILES),Potency,activity (fluorescence increase) [%]
CN1CCc2c(sc3ncn4nc(-c5ccccc5O)nc4c23)C1,31.6 µM (active),
CCCCSc1nc(N)c(C#N)c(-c2cccs2)c1C#N,,38
COc1ccc(-c2nn3c(COc4ccccc4)nnc3s2)cc1OC,,10.2
CC(C)(C)C1CCC2(CC1)C(C#N)=C(SCC(=O)Nc1ccccc1)NC(=O)C2C#N (stereo not given),,24.1
CC1CCN(CC[S-])CC1.O.O.[Cl][Pt],,28.3
CCCCc1nc(NCCNC(=O)c2ccco2)c(C#N)c2c1CSC(C)(C)C2,,25.9
C[n+]1cc2c3c(ccc2c2ccc4cc5c(cc4c21)OCO5)OCO3,10 µM (active),
ClC(Br)=C(n1cnc2ccccc21)n1cnc2ccccc21,,11.1
CC1(C)Cc2c(C#N)c(NCCc3ccccc3)nc(-c3ccco3)c2CO1,5.01 µM (active),
O=c1c(O)c(-c2ccc(O)cc2)oc2cc(O)ccc12,,9.35
Cc1ccc(S(=O)(=O)N2CCN(c3nc(C(C)C)c4c(c3C#N)CC(C)(C)OC4)CC2)cc1,,10.2
COc1cccc2c1C(=O)c1c(O)c3c(c(O)c1C2=O)C[C@](O)(C(=O)CO)C[C@H]3O[C@@H]1C[C@H](N)[C@H](O)[C@H](C)O1,,10.3
COc1cccc2c1C(=O)c1c(O)c3c(c(O)c1C2=O)C[C@@](O)(C(=O)CO)C[C@@H]3O[C@H]1C[C@H](N)[C@H](O)[C@H](C)O1,,17.6
CC(C)C[C@H]1C(=O)N2CCC[C@H]2[C@]2(O)O[C@](NC(=O)[C@@H]3C=C4c5cccc6[nH]c(Br)c(c56)CC4N(C)C3)(C(C)C)C(=O)N12 (stereo not given in full),,11.1
CCOC(=O)N1CCC(=C2c3ccc(Cl)cc3CCc3cccnc32)CC1,,22.2
CCC(=O)Nc1nc(C)c(Oc2ccccc2)c(=O)[nH]1,,1.85
O=c1c(O)c(-c2ccc(O)c(O)c2)oc2cc(O)cc(O)c12,,15.9
COc1ccc(C(=O)CCN(C)C)c2ccccc12,,15.7
COc1ccc(C[C@@H]2C(=O)N[C@H](C)C(=O)N(C)[C@@H]3Cc4ccc(cc4)Oc4cc(ccc4O)C[C@H](C(=O)N[C@@H](C)C(=O)N[C@H](C)C(=O)N2C)N(C)C3=O)cc1,,10.4
N/C(=N\O)c1cn([C@@H]2O[C@@H](CO)[C@H](O)[C@@H]2O)c2ncnc(NO)c12,,18.9

Structure (SMILES),Potency,activity (fluorescence increase) [%]
CCN(CC)CCNc1ccc(CO)c2sc3ccccc3c(=O)c12,,-13.1
C=C1C(=O)O[C@@H]2[C@@H]1CC/C(C)=C\CC[C@@]1(C)O[C@H]21,,28.3
Cn1c(N2CCOCC2)nc2c1c(=O)n(Cc1ccc(Cl)c(Cl)c1)c(=O)n2C,,13
Nc1ncnc2c1ncn2[C@@H]1O[C@@H](CO)[C@H](O)[C@@H]1O,,11.2
ClC(=Nc1cccc2ccccc12)N(c1ccccc1)c1ccccc1,,7.48
CN(C)CCCn1c2c3ccccc3ccc2c2oc(=O)c3ccccc3c21,12.6 µM (active),
COc1ccc2c(c1)c1c(C)c3cnccc3c(C)c1n2CCCN,31.6 µM (active),
CC(=O)Oc1ccc(C(c2ccc(OC(C)=O)cc2)c2ccccn2)cc1,,10.2
CN(C)CCCN=c1c2ccccc2n(C)c2[nH]c(=O)n(C)c(=O)c12,,8.49
CCOC(=O)CSc1nnc2n(Cc3ccccc3)c(=O)c3c4c(sc3n12)CCC4,,16.7
CCN(CC)CCN1C(=O)c2cccc3cc(N)cc(c23)C1=O,,3.77
CCc1cc2c(=O)c(-c3nc4ccccc4[nH]3)coc2cc1OC(=O)N1CCOCC1,12.6 µM (active),
C=CCNC(=O)C(C#N)c1nc2ccccc2nc1N1CCCCCC1 (stereo not given),15.8 µM (active),
OC[C@@H]1CCC[C@H](n2cnc3c(=S)nc[nH]c32)O1,,5.56
Nc1ncnc2c1ncn2[C@@H]1O[C@H](CO)[C@@H](O)[C@H]1O,,1.85
Cc1oc2cc(O)cc(C)c2c(=O)c1-c1cnn(-c2ccccc2)c1,,10.2
C=C1C(=O)O[C@@H]2[C@H]3O[C@]3(C)CCC=C(C)CC[C@@H]12,,-1.87
Cc1ccccc1CNc1ncnc2c1ncn2[C@@H]1O[C@@H](CO)[C@H](O)[C@@H]1O,,12.1
COc1cccc2c1C(=N)c1c(O)c3c(c(O)c1C2=O)C[C@](O)(C(C)=O)C[C@@H]3O[C@H]1C[C@H](N)[C@@H](O)[C@H](C)O1,,16
N=C(N)SCc1cccc2c(=O)cc(-c3ccccc3)oc12,,8.49
